# Source: PubChem BioAssay (NCATS)
# Several values for one entry are separate records, joined by “and”; a condition that tells them apart may be missing. Equal values may be shown once. Results filed as inconclusive are left out. Where a call stands in place of a potency, no number is given. A structure can be active in one record and inactive in another. Activity calls are given as the source filed them. Unless noted, calls follow the shape of the dose curve; as a rule, active = well fitted curve in the direction sought with a large enough effect in the repeat runs; inconclusive = weak or mixed curves; inactive = no such curve, though single readings can be large; an effect the other way counts as inactive or inconclusive.
# Columns and labels:
# [1] = Primary qHTS for small molecule stabilizers of the endoplasmic reticulum resident proteome: Secreted ER Calcium Modulated Protein (SERCaMP) assay (AID 1508630; active = well fitted curve in the direction sought with a large enough effect; an effect the other way counts as inactive or inconclusive)
# In short: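 GLuc-SERCaMP-expressing SH-SY5Y cells, pretreated 16 h with compound, are challenged with thapsigargin to empty ER calcium stores; after 4 h, coelenterazine is added directly to the medium and luminescence is imaged.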
# [2] = Primary qHTS for inhibitors of nuclear receptor binding SET domain protein 2 (NSD2) in an isogenic RCH-ACV NSD2 p.E1099K mutant (9B) (AID 1645876; active = well fitted curve in the direction sought with a large enough effect; an effect the other way counts as inactive or inconclusive; also: nearly all actives have a fitted effect of over 70% in size; also: potency is read from the fitted curve at half-maximal effect)
# [3] = Primary qHTS for inhibitors of nuclear receptor binding SET domain protein 2 (NSD2) in an RCH-ACV wild type WT cells (2C) (AID 1645877; active = well fitted curve in the direction sought with a large enough effect; an effect the other way counts as inactive or inconclusive; also: nearly all actives have a fitted effect of over 70% in size; also: potency is read from the fitted curve at half-maximal effect)
# [4] = molecular target: Cytochrome P450 2D6 (Homo sapiens) (UniProt P10635); assay: Cytochrome P450 family 2 subfamily D member 6 (CYP2D6) small molecule antagonists: luciferase biochemical (cell-free) qHTS assay (AID 1645840); also: nearly all actives have a fitted effect of over 55% in size; also: potency is read from the fitted curve at half-maximal effect; as to activity change, negative = inhibition: series mostly up to about 57 µM
# In short: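 P450-Glo luminescent screen: recombinant CYP2D6 enzyme–proluciferin substrate mix preincubated with compound 10 min at room temperature, then NADPH regeneration added for 1 h at room temperature. Detection reagent added for 20 min; luciferin light read as relative luminescence units.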
# [5] = molecular target: Cytochrome P450 2C9 (Homo sapiens) (UniProt P11712); assay: Cytochrome P450 family 2 subfamily C member 9 (CYP2C9) small molecule antagonists: luciferase biochemical (cell-free) qHTS assay (AID 1645842); also: nearly all actives have a fitted effect of over 55% in size; also: potency is read from the fitted curve at half-maximal effect; as to activity change, negative = inhibition: series mostly up to about 57 µM
# In short: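 Luminescence, after 20 min with luciferin detection reagent, reflected CYP2C9 turnover during a 1 h NADPH-driven reaction at 37C. Enzyme-substrate mix contained 0.4% bovine serum albumin and was preincubated with compound 10 min at room temperature.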
# [6] = molecular target: Cytochrome P450 3A4 (Homo sapiens) (UniProt P08684); assay: Cytochrome P450 family 3 subfamily A member 4 (CYP3A4) small molecule antagonists: luciferase qHTS assay (AID 1645841); also: nearly all actives have a fitted effect of over 45% in size; also: potency is read from the fitted curve at half-maximal effect
# In short: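 Luminescent CYP3A4 activity readout: compounds plus enzyme-substrate mix 10 min at room temperature, reaction started with NADPH regenerating system for 1 h, stopped with detection reagent, read after 20 min. Ketoconazole served as control.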
# [7] = molecular target: N-terminal Xaa-Pro-Lys N-methyltransferase 1 (Homo sapiens) (UniProt Q9BV86); assay: Confirmatory qHTS for Inhibitors of N-terminal methyltransferase 1 (NTMT1): MTaseGlo Assay (AID 1645874; active = well fitted curve in the direction sought with a large enough effect; an effect the other way counts as inactive or inconclusive; also: nearly all actives have a fitted effect of over 65% in size; also: potency is read from the fitted curve at half-maximal effect;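 as to activity change, negative = inhibition: luminescence from SAH made as NTMT1 methylates SPKRIA peptide using SAM; series mostly up to about 100 µM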)
# Description: Assay Submitter (PI): Rong Huang Ph.D.
# Purdue University, West Lafayette, IN 47907
# The N-terminal methytransferase 1 is the first methyltransferase that methylates protein alpha-N-amines and plays an important role in regulating cell mitosis, chromatin interactions and DNA repair. It is observed to be over-expressed in various cancer patient tissues like malignant melanoma and colorectal cancer tissues. Knockdown of NTMT1 in cancer cells causes cell mitotic defects and enhances sensitivity to DNA damaging chemotherapeutics. […] These critical cellular processes in which NTMT1 is implicated, coupled with emerging links to cellular dysfunction, strengthen the inference that NTMT1 is a compelling novel anticancer target. Progress have been made in understanding the molecular properties of NTMT1 and the biological consequences of protein alpha-N-terminal methylation, but there are no specific small molecule probes available for NTMT1 to fully characterize its MTase activity. To address this unmet need, a panel of assay is created and established to enable quantitative high-throughput screening (qHTS) for novel, potent, and selective small molecule NTMT1 inhibitors. Two orthogonal qHTS that use different reagents (ThioGlo vs. MTaseGlo) are developed for primary robotic screening against the NCATS chemical library of more than 400,000 small molecules. Identified inhibitors are reacquired, validated, and further characterized.
# MTaseGlo Assay is a luminescence screen that measure the activity of methyltransferases based on the reaction product S-adenosyl homocysteine (SAH). The substrate SAM is converted to SAH upon enzyme activation. MTase-Glo reagent and detection solution convert SAH to ATP and measure the light from the luciferase reaction.
# Materials: NTMT1 enzyme, substrate SPKRIA, control peptide RCC1-6 is provided by the Huang laboratory.
# SEQUENCE No. (e.g., 1, 2, 3, etc.); […] (e.g., Cells, Incubation, Reagent, etc.); VALUE; DESCRIPTION
# 1; Enzyme; 3 uL; Dispense enzyme mixture (final concentrations of 125 nM NTMT1 and 100 uM SAM) into Greiner 1536-well white / solid bottom assay plate (Greiner Bio One, Monroe, NC).
# 2; Compounds; 23 nL; Compounds and controls were transferred via a Kalypsys Pin Tool (Wako USA) equipped with a 1536-slotted pin array (Wako Automation, Richmond, VA)
# 3; Incubation; 15 min; Incubate at room temperature
# 4; Substrate; 1 uL; Dispense 1 uL of substrate at final concentration of 1 uM. Buffer solution was dispensed in control wells. The assay plate was covered with metal lids.
# 5; Incubation; 30 min; Incubate at room temperature, protected from lights.
# 6; Reagent; 1 uL; Dispensed 5x MTase-Glo detection reagent (R) into the assay plate. The plate was covered with metal lids.
# 7; Incubation; 30 min; Incubate the assay plates at room temperature in the dark to allow for SAH to be converted to ADP.
# 8; Reagent; 5 uL; Dispense 5 uL of 1x MTase-Glo Detection Solution (R) to allow for ADP to be converted to ATP which was then detected with a luciferase reaction.
# 9; Centrifuge; 15 sec; Centrifuge the assay plate for 15 seconds at 1000 RPM.
# 10; Incubation; 30 min; Assay plates were incubation at room temperature in the dark.
# 11; Detection; Luminescence; Plates were read on ViewLux detector (PerkinElmer). Data were normalized to no-enzyme (0% activity) and no-inhibitor (DMSO; 100%) controls, and the resulting percent inhibition data were fitted to a 4-parameter Hill equation using GraphPad Prism.
# Sequence of Cytochrome P450 3A4 (Homo sapiens) (P08684 whole entry, looked up): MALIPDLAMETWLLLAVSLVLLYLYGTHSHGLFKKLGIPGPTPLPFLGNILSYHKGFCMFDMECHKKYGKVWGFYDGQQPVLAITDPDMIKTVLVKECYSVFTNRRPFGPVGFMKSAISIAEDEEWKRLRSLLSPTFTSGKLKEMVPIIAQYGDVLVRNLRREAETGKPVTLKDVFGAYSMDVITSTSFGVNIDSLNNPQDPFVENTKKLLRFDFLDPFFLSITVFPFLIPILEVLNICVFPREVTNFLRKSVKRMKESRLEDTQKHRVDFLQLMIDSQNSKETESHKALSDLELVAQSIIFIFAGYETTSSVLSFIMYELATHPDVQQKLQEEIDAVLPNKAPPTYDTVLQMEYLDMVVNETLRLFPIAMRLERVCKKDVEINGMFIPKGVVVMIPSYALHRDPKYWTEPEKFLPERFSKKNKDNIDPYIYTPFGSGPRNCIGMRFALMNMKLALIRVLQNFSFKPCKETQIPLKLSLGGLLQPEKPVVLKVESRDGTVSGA
# Sequence of Cytochrome P450 2C9 (Homo sapiens) (P11712 whole entry, looked up): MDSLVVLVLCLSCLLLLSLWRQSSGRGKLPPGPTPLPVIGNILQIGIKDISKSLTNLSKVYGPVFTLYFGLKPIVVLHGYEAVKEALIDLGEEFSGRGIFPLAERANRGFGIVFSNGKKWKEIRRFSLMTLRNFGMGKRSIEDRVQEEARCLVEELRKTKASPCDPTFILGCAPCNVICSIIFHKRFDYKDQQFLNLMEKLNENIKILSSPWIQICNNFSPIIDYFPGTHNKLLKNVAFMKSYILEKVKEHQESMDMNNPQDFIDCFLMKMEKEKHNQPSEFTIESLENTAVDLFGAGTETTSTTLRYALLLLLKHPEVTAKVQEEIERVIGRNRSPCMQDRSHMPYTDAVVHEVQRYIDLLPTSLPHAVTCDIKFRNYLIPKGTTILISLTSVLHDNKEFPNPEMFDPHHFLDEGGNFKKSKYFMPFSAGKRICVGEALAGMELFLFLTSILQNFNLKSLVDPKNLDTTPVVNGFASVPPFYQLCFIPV
# Sequence of N-terminal Xaa-Pro-Lys N-methyltransferase 1 (Homo sapiens) (Q9BV86 whole entry, looked up): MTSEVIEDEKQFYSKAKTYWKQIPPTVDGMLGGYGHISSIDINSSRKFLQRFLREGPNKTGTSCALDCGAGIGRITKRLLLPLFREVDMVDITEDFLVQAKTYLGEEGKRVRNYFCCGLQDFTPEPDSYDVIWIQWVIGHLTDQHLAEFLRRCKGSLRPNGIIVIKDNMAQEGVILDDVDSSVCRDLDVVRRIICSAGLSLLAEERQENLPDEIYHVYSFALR
# Sequence of Cytochrome P450 2D6 (Homo sapiens) (P10635 whole entry, looked up): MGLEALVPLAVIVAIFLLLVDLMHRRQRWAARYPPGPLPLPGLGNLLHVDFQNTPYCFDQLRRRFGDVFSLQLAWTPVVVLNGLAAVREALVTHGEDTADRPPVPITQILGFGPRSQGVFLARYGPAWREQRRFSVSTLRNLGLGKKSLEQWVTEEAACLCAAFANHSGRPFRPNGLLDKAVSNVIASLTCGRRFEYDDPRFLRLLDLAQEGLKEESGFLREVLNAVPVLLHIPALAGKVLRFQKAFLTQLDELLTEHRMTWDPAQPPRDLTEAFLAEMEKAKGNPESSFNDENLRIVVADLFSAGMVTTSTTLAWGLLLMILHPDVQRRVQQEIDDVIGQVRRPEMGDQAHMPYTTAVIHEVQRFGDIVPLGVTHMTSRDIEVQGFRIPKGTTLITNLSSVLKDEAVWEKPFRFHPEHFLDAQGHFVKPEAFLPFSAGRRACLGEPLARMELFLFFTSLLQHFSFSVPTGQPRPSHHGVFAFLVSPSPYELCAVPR
smiles,measurement,setting,value
Cc1ccc(Sc2cncc3sc(C(N)=O)cc23)cc1,outcome,[1],inactive
same,Potency,[2],inactive
COC(=O)C1=CO[C@@H](O[C@@H]2O[C@H](CO)[C@@H](O)[C@H](O)[C@H]2O)[C@@H]2[C@@H](C)[C@@H](O)C[C@H]12,outcome,[1],inactive
same,Potency,[2],inactive
same,Potency,[3],inactive
O=C(Nc1cccnn1)N1CCC(=Cc2cccc(Oc3ccc(C(F)(F)F)cn3)c2)CC1,Potency,[4],10.7 µM (active)
same,Potency,[5],inactive
same,Potency,[2],11.5 µM (active)
same,Potency,[3],10.3 µM (active)
CCCCC/C=C\C/C=C\CCCCCCCC(=O)O,"activity change, negative = inhibition",[1],-23.8% [at 3.88 µM] (inactive)
O=C(O)CC/C=C\CC[C@H]1[C@@H](N2CCCCC2)[C@@H](O)C[C@@H]1OCc1ccc(-c2ccccc2)cc1,outcome,[1],inactive
CNc1nc(Nc2cnn([C@H]3CCN(C4COC4)C[C@@H]3F)c2Cl)ncc1C(F)(F)F,Potency,[4],inactive
same,Potency,[6],inactive
same,Potency,[5],2.68 µM (active)
O=C(C1CC1)N1CC[C@@H](Cc2n[nH]c(=O)n2-c2ccc(-c3ccc4occc4c3)cc2)C1,Potency,[4],13.5 µM (active)
same,Potency,[6],6.74 µM (active)
same,Potency,[5],6.74 µM (active)
same,Potency,[2],inactive and 16.6 µM (active)
same,Potency,[3],inactive and 18.6 µM (active)
c1nc(NC2CCCCCC2)c2cc(CNC[C@H]3CCCO3)sc2n1,Potency,[4],19 µM (active)
COc1c(C)c(C(=O)c2ccc(N)c(C(=O)O)c2)n2ccccc12,Potency,[4],inactive
same,Potency,[5],12 µM (active) and 10.7 µM (active)
same,Potency,[7],inactive
same,Potency,[2],inactive
same,Potency,[3],inactive
CCCCC(C)(O)C/C=C/[C@H]1[C@H](O)CC(=O)[C@@H]1CCCCCCC(=O)OC (some centres not stated),Potency,[4],10.7 µM (active)
same,Potency,[5],2.68 µM (active)
CCOC(=O)C1=CC2(CC)CCCN3CCc4c(n1c1ccccc41)C32 (configuration not stated),outcome,[1],inactive
CC1=C(/C=C/C(C)=C/C=C/C(C)=C/CO)C(C)(C)CCC1,outcome,[1],inactive
CC[C@@H](c1ccc(F)c(F)c1)n1c(C(=O)OC)c(-c2ccno2)[nH]c1=S,Potency,[4],inactive
same,Potency,[5],0.756 µM (active)
same,Potency,[7],inactive
C[C@@H]1[C@H](O)[C@@H](C)/C=C/C=C\C=C\C=C\C=C\C=C\C=C\[C@H](O[C@@H]2O[C@H](C)[C@@H](O)[C@H](N)[C@@H]2O)C[C@@H]2O[C@](O)(C[C@@H](O)C[C@@H](O)[C@H](O)CC[C@@H](O)C[C@@H](O)CC(=O)O[C@H]1C)C[C@H](O)[C@H]2C(=O)O (stereo in doubt),Potency,[4],inactive
Nc1c(N=Nc2ccc(-c3ccc(N=Nc4cc(S(=O)(=O)O)c5ccccc5c4N)cc3)cc2)cc(S(=O)(=O)O)c2ccccc12,Potency,[4],7.56 µM (active)
Clc1cc(Cl)c(OCC#CI)cc1Cl,Potency,[4],0.674 µM (active)
same,Potency,[5],6.01 µM (active)
N#Cc1ccc2[nH]c(O)c(-c3ccc(CN4CCOCC4)cn3)c2c1,Potency,[4],12 µM (active) and 6.74 µM (active)
OCC(S)CS (configuration not stated),Potency,[4],16.9 µM (active)
same,Potency,[5],2.68 µM (active)
Cc1cc(/C=C/c2ccc3cc(N(C)C)ccc3[n+]2C)c(C)n1-c1ccccc1,outcome,[1],inactive
NC(=O)c1ncn(C2OC(CO)C(O)C2O)n1 (configuration not stated),Potency,[4],inactive
COc1cc2c(Nc3ccc(Cl)c(Cl)c3F)ncnc2cc1OCC1C[C@@H]2CN(C)C[C@@H]2C1 (some centres not stated),Potency,[4],16.9 µM (active)
same,Potency,[6],inactive
same,Potency,[7],15.1 µM (active)
same,Potency,[2],2.95 µM (active)
same,Potency,[3],2.63 µM (active) and 1.86 µM (active)
CC(C)N=c1cc2n(-c3ccc(Cl)cc3)c3ccccc3nc-2cc1Nc1ccc(Cl)cc1,outcome,[1],inactive
same,Potency,[4],1.34 µM (active)
O=C(Nc1ccc(Br)cc1)c1cc(Br)c(Br)s1,Potency,[4],9.52 µM (active)
same,Potency,[5],21.3 µM (active)
CN1Cc2c(N)cccc2C(c2ccccc2)C1 (configuration not stated),outcome,[1],inactive
same,Potency,[4],7.76 µM (active)
same,Potency,[2],inactive
same,Potency,[3],inactive
Cc1c(C)c2c(c(C)c1O)CC[C@@](C)(CCC[C@H](C)CCC[C@H](C)CCCC(C)C)O2,Potency,[4],inactive
c1ccc(Nc2nc3c(s2)CCCc2[nH]ncc2-3)nc1,Potency,[4],26.8 µM (active)
COC(=O)CCC(=O)CN,Potency,[4],inactive
COCCN(C)Cc1ccc2nc3sc(C(=O)N(C)C4CCCCC4)cn3c2c1,Potency,[4],inactive
same,Potency,[6],inactive
same,Potency,[2],inactive
same,Potency,[3],inactive
CC(=O)c1cnc2ccc(-c3cc(Cl)c(O)c(Cl)c3)nc2c1NC1CCC(CN(C)C)CC1 (configuration not stated),Potency,[4],inactive
same,Potency,[5],inactive
same,Potency,[2],30.3 nM (active) and 3.7 nM (active)
same,Potency,[3],38.2 nM (active) and 3.7 nM (active)
Nc1nc(N)c2nc(CNc3ccc(C(=O)N[C@@H](CCC(=O)O)C(=O)O)cc3)cnc2n1,Potency,[4],inactive
same,Potency,[6],inactive
